Compound activity deposited in PubChem BioAssay by National Center for Advancing Translational Sciences (NCATS).
IL-1B inflam inh – inhibitors of inflammasome signaling (IL-1 beta secretion). THP-1 LPS/ATP IL-1B secretion, AlphaLISA, 16 h; active compounds read low. activity change, % at 57.5 µM. 360,000 compounds, 4.7% hits. AID 743279; in the data active means activity change below about -50%; inconclusive means mostly about -30% to -49%; further: on the % scale 0 is the no-effect control and ±100 the full control effect
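THP-1 cells pretreated 1 hr with compounds (up to 57.5 uM final), then stimulated with LPS (250 ng/mL final) plus ATP (1.25 mM final); secreted IL-1B measured by AlphaLISA after 16 hr, decreased signal indicating inhibition.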
RORgamma inh – inhibitors of mouse ROR gamma transcriptional activity; P51450; Drosophila S2 Gal4-RORgamma UAS-luciferase reporter, 20 h; Potency, µM (titrated, usually from 53.6 µM), inactives show top-dose activity change, negative = inhibition, hits mostly inhibitors; 310,000 compounds, 5.4% hits; AID 2551; further: potency means the concentration at half of the fitted maximal effect; on the % scale 0 is the no-effect control and ±100 the full control effect; nearly all actives have a fitted effect of over 60% in size
Target sequence (P51450 whole entry, looked up, the tested form may be a part): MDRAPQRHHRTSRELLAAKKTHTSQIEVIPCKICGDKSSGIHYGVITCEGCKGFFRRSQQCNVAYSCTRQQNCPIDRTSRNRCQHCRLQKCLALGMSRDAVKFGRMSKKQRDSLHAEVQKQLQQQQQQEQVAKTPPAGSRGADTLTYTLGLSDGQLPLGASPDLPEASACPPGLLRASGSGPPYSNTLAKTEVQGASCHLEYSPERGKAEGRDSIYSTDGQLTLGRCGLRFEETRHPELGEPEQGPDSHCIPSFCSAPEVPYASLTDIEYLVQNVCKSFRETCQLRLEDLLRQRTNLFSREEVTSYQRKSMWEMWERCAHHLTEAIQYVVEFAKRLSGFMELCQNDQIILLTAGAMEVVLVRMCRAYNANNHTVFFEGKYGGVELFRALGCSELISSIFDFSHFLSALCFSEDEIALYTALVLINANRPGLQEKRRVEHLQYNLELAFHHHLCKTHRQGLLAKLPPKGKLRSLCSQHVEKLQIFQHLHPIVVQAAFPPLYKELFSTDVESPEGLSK
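Stable Schneider cell line, Gal4 DNA-binding domain fused to ROR gamma, UAS-luciferase. Cmpd 1 hr RT → CuSO4 700 uM final → 20 hr RT → luciferase reagent 10 min → luminescence.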
MCF10A rerep – inducers of DNA re-replication in MCF 10A breast cells; MCF 10A DNA re-replication, Hoechst nuclear intensity, 48 h; Potency, µM (doses to about 46.1 µM), inactives show top-dose activity, positive = re-replication, most hits filed as activators; 350,000 compounds, 2.9% hits; AID 624296; further: potency means the concentration at half of the fitted maximal effect; % of control where 0% means no effect; nearly all actives have a fitted effect of over 50% in size
SW480 rerep – inducers of DNA re-replication in SW480 colon cancer cells; SW480 DNA re-replication, Hoechst DNA content imaging, 48 h; 340,000 compounds, 1.8% hits; Potency, µM (series often up to 46.1 µM), inactives show at the top dose re-replication activation, hits mostly activators; further: potency means the concentration at half of the fitted maximal effect; % of control where 0% means no effect; nearly all actives have a fitted effect of over 55% in size
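Quantitative HTS format with DMSO vehicle controls; 48 hr drug incubation at 37 C, then 40 min Hoechst staining and scanning imager measurement at 405 nm excitation.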
Gal4-VP16 FLuc – Gal4-VP16 reporter inhibition counter-screen | Drosophila S2 Gal4-VP16 UAS-luciferase, luminescence, 20 h | Potency, µM (titrated, usually from 53.6 µM), for inactives: top-dose activity, negative = inhibition, most hits filed as inhibitors | 310,000 compounds, 3.5% hits | AID 2546;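 further: Gal4-VP16 expression switched on by copper sulfate through the metallothionein promoter; potency means the concentration at half of the fitted maximal effect; on the % scale 0 is the no-effect control and ±100 the full control effect; nearly all actives have a fitted effect of over 50% in size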
An asterisk follows results filed as active; ? = inconclusive; · = no result shown; [ ] = remark or other dose. Shown are actives, neighbours in structure and some others; about 11% of the full set was active somewhere. Unless noted, the call rests on the fitted dose curve; in most records, active means well fitted curve in the direction sought with a large enough effect; inconclusive means small, poorly fitted or top-dose-only effect, or another doubt; inactive means no such curve, though single readings can be large; an effect the other way counts as inactive or inconclusive.

SMILES	IL-1B inflam inh	RORgamma inh	MCF10A rerep	SW480 rerep	Gal4-VP16 FLuc
CN1/C(=C\C=N\NC(=O)c2ccccc2Br)C(C)(C)c2ccccc21	10	0.79µM*	6%	-4%	1.3µM*
Cc1ccc(S(=O)(=O)NCC(=O)OC(C)C(=O)NC2CCCCC2C)cc1C (centres undefined)	8	·	0%	-5%	·
CCC1CCCCN1C(=S)NC(=O)c1cccs1 (centres undefined)	16	0.71µM*	?	-5%	1.1µM*
Cc1ccc(NC(=S)N(CCN2CCOCC2)Cc2ccccc2F)cc1	2	?	5%	2%	-8%
COc1ccc(Nc2nc(N)c([N+](=O)[O-])c(N3CCOCC3)n2)cc1	?	46%	7%	?	-5%
Cc1ccc(S(=O)(=O)/N=C2\CN(C)C(=O)N2C)cc1	1	-4%	-5%	-2%	-1%
O=c1cnc2cnc(Oc3ccccc3)nc2n1C1CC1	·	-6%	·	·	4%
CC(=O)Nc1cc2c(cc1[N+](=O)[O-])-c1ccccc1C2O (centres undefined)	?	·	18µM*	?	·
O=S(=O)(c1ccccc1)N1CCN(Cc2c(O)ccc3ccccc23)CC1	?	·	1%	-4%	·
Cn1c(SCc2nc3ccccc3[nH]2)nnc1-c1cccnc1	10	-50%	0%	-4%	-22%
Cc1ccc(S(=O)(=O)CNC(=S)c2ccc3ccccc3c2)cc1	?	11µM*	18%	-1%	?
CCc1ccccc1NC(=O)c1ccc([N+](=O)[O-])s1	?	14µM*	?	?	6%
CC1CSc2n(-c3cccc(C(F)(F)F)c3)cc(-c3ccccc3)[n+]21 (centres undefined)	-1	-3%	2%	-4%	-2%
CCC(=O)N1CCc2cc(S(=O)(=O)Nc3ccc4c(c3)OCCO4)ccc21	?	?	-3%	-7%	?
CC(C1CC1)N(Cc1ccccc1)C(=S)Nc1ccccc1Cl (centres undefined)	-15	10µM*	?	22%	?
Cc1cc(C)cc(NC(=O)c2ccc([N+](=O)[O-])o2)c1	-96*	?	3.3µM*	?	?
COc1ccc(N=CC2CCCCC2=O)c([N+](=O)[O-])c1 (centres undefined)	-85*	·	-4%	-15%	·
CC1CCN(CCCn2c(SCC(=O)Nc3ccccc3Cl)nc3ccccc3c2=O)CC1	-72*	0%	?	?	-3%
COC(=O)c1cc(C(=O)c2cc(F)ccc2O)cn2c(=O)c3c(C)c(C)sc3nc12	-6	8%	3.7µM*	?	-8%
Cc1cccc(NC(=S)N/N=C2/CCCCc3ccccc32)c1	22	2.8µM*	?	5%	6.3µM*
CCC1(c2ccc(F)cc2)NC(=O)N(CC(=O)Nc2ccc3c(c2)OCCO3)C1=O (centres undefined)	6	·	-6%	-11%	·
O=[N+]([O-])c1ccc(-c2cn(-c3ccc(Cl)cc3)c(=S)[nH]2)cc1	0	-7%	-65%	3%	-2%
O=C1[C@@H]2C[C@@H]3C[C@H]1C[C@@](O)(C3)C2	·	0%	4%	2%	0%
CCCCNc1c(-c2ccc(SC(C)CC)c(OC)c2)nc2ccc(C)cn12 (centres undefined)	-93*	·	16µM*	?	·
CCc1nc2ccc(C(=O)Nc3ccc(Cl)c(Cl)c3)cn2c1N(C)Cc1ccc(OC)cc1	-61*	·	·	·	·
SMILES	IL-1B inflam inh	RORgamma inh	MCF10A rerep	SW480 rerep	Gal4-VP16 FLuc
NS(=O)(=O)c1ccc(NC(=O)/C=C/c2ccc3c(c2)OCO3)cc1	11	-7%	18µM*	6.5µM*	9%
O=Nc1c(O)n(Cc2cccc(Cl)c2)c2ccccc12	-68*	11%	?	12%	-22%
O=C(N/N=C/c1ccc([N+](=O)[O-])o1)c1ccncc1	7	?	153%	2%	?
COc1ccc(NC(=O)c2cccnc2)c([N+](=O)[O-])c1	0	-40%	?	16µM*	-1%
Cc1cccc(NC(=O)c2sc3nc(-c4ccccc4)cn3c2C)n1	-59*	-7%	-2%	-3%	-4%
CN(Cc1ccco1)c1ncnc2ccc(-c3ccccc3C(F)(F)F)cc12	·	40%	·	·	-10%
N#CC1(NC(=O)COC(=O)Cc2c[nH]c3ccccc23)CCCCC1	11	·	·	·	·
O=C(CNC(=O)c1cccc(S(=O)(=O)N2CCc3ccccc32)c1)Nc1ccccc1Br	?	·	11%	6%	·
CCCCCCCCCCOCCC(=O)O	·	-4%	·	·	-7%
CCCn1c(=S)[nH]c2cc(C(=O)N3CCN(c4ccc(F)cc4)CC3)ccc2c1=O	14	·	·	·	·
COc1ccc(Cl)c(N2CCN(CCCNC(=O)Nc3ccc(C)cc3)CC2)c1	-56*	0%	30%	?	-4%
Cn1c(N=Nc2ccc(N3CCOCC3)cc2)[n+](C)c2ccccc21	-28	-45%	26%	13µM*	0%
CCN(CC)CCNC(=O)c1cc2c(-c3ccc(Cl)cc3)nn(C)c2s1	-90*	?	32%	?	-26%
O=C(CSc1cccc2cccnc12)Nc1ccccc1F	-1	?	3%	?	?
C/C(=C\C(=O)c1ccccc1)NNc1nc2ccccc2s1	-16	7.9µM*	8%	0%[9.22 µM]	?
O=c1cc(-c2ccccc2)nc(/C=C/c2ccccc2)[nH]1	16	2%	18µM*	?	-4%
O=C(CCS(=O)(=O)Cc1ccccc1)Nc1ncc([N+](=O)[O-])s1	-107*	7.9µM*	?	23µM*	?
CCCCCCCCN1C(=O)[C@H](CC(=O)NCc2ccccc2)C[C@@]2(C(=O)OC)CCCCC=C12	-82*	·	·	·	·
COc1ccc([N+](=O)[O-])cc1NC(=O)COC(=O)C12CC3CC(CC(O)(C3)C1)C2	3	·	·	·	·
COCCN1C=C(C(=O)OC)C(c2ccccc2Cl)C(C(=O)OC)=C1	4	26%	13µM*	21µM*	-6%
COCC(=O)N1CCC2(CCCN(Cc3cc(C(F)(F)F)cc(C(F)(F)F)c3)C2)CC1	·	-4%	·	·	-8%
O=C(COC(=O)[C@@H]1CC(O)CN1S(=O)(=O)c1ccccc1[N+](=O)[O-])c1ccccc1 (some centres undefined)	11	?	-4%	2%	-3%
COCCCN1C(=O)C(CC(=O)NC2CC2)CC(C(=O)N2CCOCC2)=C1C (centres undefined)	0	·	·	·	·
O=[N+]([O-])c1ccc(/C=[N+](\[O-])[C@@H]2CCCC[C@@H]2/[N+]([O-])=C/c2ccc([N+](=O)[O-])o2)o1	-92*	-72%	23µM*	2.9µM*	?
OCCOCCNc1ncnc2sc(-c3ccccc3)cc12	-18	5%	4%	-2%[9.22 µM]	?
N#CC1=C(N)OC2=C(C(=O)CCC2)C1c1ccccc1 (centres undefined)	-9	-18%	2%	-4%	8%
